Data published in PubChem BioAssay (NCATS).
Where “and” joins values, the source holds several entries; their conditions need not be identical. Equal entries are not always repeated. Inconclusive results are not listed. Calls of active or inactive are those of the source. Unless noted, the call rests on the fitted dose curve.

What was measured:
[1] = qHTS assay for small molecule agonists of retinoid X receptor alpha signaling (AID 588544); conditions: HEK293T RXRa-UAS-bla, beta-lactamase reporter, 18 h; 530 nm emission;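 on activation: 0% = DMSO basal wells and 100% = reference agonist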
[2] = biological target: Retinoic acid receptor RXR-alpha (Homo sapiens) (UniProt P19793); assay: as above; conditions: HEK293T RXRa-UAS-bla, beta-lactamase reporter, 18 h; series mostly up to 76.7 µM
[3] = biological target: Thyroid hormone receptor beta (Homo sapiens) (UniProt P10828); assay: qHTS assay for small molecule agonists of thyroid hormone receptor beta signaling (AID 588545); conditions: TR-UAS-bla GripTite HEK 293, beta-lactamase ratio, agonist mode, 18 h, percent of T3 response, DMSO as zero; series mostly up to 76.7 µM;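 further: 0% = DMSO only and 100% = 10 nM T3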
Outline: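 Efficacy and EC50 values derive from Hill fits of qHTS titration data, normalized to 10 nM T3 and DMSO-only wells. HEK 293 reporter cells were stimulated for 18 hrs at 37 C, with beta-lactamase activity measured by CCF4 fluorescence.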

[4] = qHTS assay for small molecule antagonists of retinoid X receptor alpha signaling (AID 588546; active means well fitted inhibition curve with a large enough effect in the signal ratio, with a control signal flat, not every such curve was filed as active; the % refers to the signal ratio;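 further: cells stimulated with 9-cis-retinoic acid as agonist; on the % scale 0 is the no-effect control and ±100 the full control effect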); conditions: HEK293T RXRa-UAS-bla, beta-lactamase ratio, antagonist mode; measured here: W530 green channel, cytotoxicity proxy
Outline: (§1)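 Beta-lactamase reporter inhibition, read as CCF4 fluorescence ratio (ex 405, em 460/530 nm) after 2 h at RT. HEK293T UAS-bla cells, 2500/well, were stimulated with 9-cis-RA at 500 or 100 nM final alongside test compound for 18 h at 37 C.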

[5] = biological target: Retinoic acid receptor RXR-alpha (Homo sapiens) (UniProt P19793); assay: as above; conditions: HEK293T RXRa-UAS-bla, beta-lactamase ratio, antagonist mode
Outline: as §1

[6] = biological target: Thyroid hormone receptor beta (Homo sapiens) (UniProt P10828); assay: qHTS assay for small molecule antagonists of thyroid hormone receptor beta signaling (AID 588547; active means well fitted inhibition curve with a large enough effect in the signal ratio, with a control signal flat, not every such curve was filed as active; the % refers to the signal ratio;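 further: cells stimulated with 0.4 nM T3 agonist during compound exposure; on the % scale 0 is the no-effect control and ±100 the full control effect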); conditions: TR-UAS-bla HEK293, beta-lactamase ratio, antagonist mode, 18 h
Outline: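 TR-UAS-bla GripTite HEK293 cells in 2% charcoal/dextran FBS medium were preincubated 4 h at 37 C, given compound (0.59 nM to 92 uM) plus 0.4 nM T3 (final) for 18 h, then CCF4 for 2 h at RT; Hill fit gave IC50.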

[7] = biological target: Voltage-gated inwardly rectifying potassium channel KCNH2 (Homo sapiens) (UniProt Q12809); assay: qHTS Assay for Small Molecule Inhibitors of the Human hERG Channel Activity (AID 588834; active means well fitted inhibition curve with a large enough effect;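 further: top concentration of the series differs between compounds; on the % scale 0 is the no-effect control and ±100 the full control effect; lower thallium flux fluorescence means stronger hERG block; nearly all actives have a fitted effect of over 50% in size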); conditions: U2OS BacMam hERG, FluxOR thallium flux fluorescence; series mostly up to 92.2 µM
Outline: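 Step 1: BacMam hERG transduction of U2OS, 4 hrs RT. Step 2: overnight 37 °C, plate 2000 cells/well, 4 hr. Step 3: FluxOR load, compound 10 min, stimulate, read fluorescence.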

[8] = qHTS assay for small molecule agonists of the antioxidant response element (ARE) signaling pathway (AID 651741; active means well fitted activation curve with a large enough effect in the signal ratio; the % refers to the signal ratio; further: % of control where 0% means no effect); conditions: HepG2 ARE-bla reporter, beta-lactamase FRET ratio, 16 h; series mostly up to 96 µM
Outline: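 Reporter: beta-lactamase under ARE, stably in HepG2. Exposure: 16 h, 37 C, compounds delivered in DMSO by pin tool after 5 h cell preincubation. Readout: FRET substrate fluorescence after 2 h at RT.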

[9] = qHTS assay for small molecule activators of the p53 signaling pathway (AID 651743; active means well fitted activation curve with a large enough effect in the signal ratio, not every such curve was filed as active; the % refers to the signal ratio; further: % of control where 0% means no effect); conditions: HCT-116 p53RE-bla, beta-lactamase FRET ratio, 16 h; stronger effect = higher value
Outline: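 Agonist-mode quantitative HTS in HCT-116 cells carrying a p53-response-element beta-lactamase reporter; 16 h compound treatment at 37 C, then FRET substrate loading for 2 h at room temperature and fluorescence read.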

[10] = qHTS assay for small molecule activators of the nuclear factor-kappa B (NF-kB) signaling pathway (AID 651749; active means well fitted activation curve with a large enough effect in the signal ratio; the % refers to the signal ratio; further: % of control where 0% means no effect); conditions: NF-kB-bla ME-180 cells, beta-lactamase FRET ratio, 16 h; stronger effect = higher value
Outline: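 Human ME-180 cervical cells with an NF-kB-bla construct; compounds added via 23 nL pin transfer, DMSO as vehicle; incubation 16 hr. Reporter activity measured by FRET disruption.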

Retinoic acid receptor RXR-alpha (Homo sapiens), sequence (P19793 whole entry, looked up): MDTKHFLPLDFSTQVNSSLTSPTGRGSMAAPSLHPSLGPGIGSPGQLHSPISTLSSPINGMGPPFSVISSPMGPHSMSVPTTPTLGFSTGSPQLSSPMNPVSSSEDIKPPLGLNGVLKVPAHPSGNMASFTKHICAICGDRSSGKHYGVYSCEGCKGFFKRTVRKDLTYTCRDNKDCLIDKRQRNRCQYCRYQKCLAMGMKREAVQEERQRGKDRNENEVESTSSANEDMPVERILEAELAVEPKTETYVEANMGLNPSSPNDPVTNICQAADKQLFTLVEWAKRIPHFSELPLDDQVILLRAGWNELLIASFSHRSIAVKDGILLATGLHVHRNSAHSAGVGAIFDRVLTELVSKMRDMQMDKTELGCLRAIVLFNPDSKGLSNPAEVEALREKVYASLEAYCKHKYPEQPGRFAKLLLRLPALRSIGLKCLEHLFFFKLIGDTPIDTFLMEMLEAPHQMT
Voltage-gated inwardly rectifying potassium channel KCNH2 (Homo sapiens), sequence (Q12809 whole entry, looked up): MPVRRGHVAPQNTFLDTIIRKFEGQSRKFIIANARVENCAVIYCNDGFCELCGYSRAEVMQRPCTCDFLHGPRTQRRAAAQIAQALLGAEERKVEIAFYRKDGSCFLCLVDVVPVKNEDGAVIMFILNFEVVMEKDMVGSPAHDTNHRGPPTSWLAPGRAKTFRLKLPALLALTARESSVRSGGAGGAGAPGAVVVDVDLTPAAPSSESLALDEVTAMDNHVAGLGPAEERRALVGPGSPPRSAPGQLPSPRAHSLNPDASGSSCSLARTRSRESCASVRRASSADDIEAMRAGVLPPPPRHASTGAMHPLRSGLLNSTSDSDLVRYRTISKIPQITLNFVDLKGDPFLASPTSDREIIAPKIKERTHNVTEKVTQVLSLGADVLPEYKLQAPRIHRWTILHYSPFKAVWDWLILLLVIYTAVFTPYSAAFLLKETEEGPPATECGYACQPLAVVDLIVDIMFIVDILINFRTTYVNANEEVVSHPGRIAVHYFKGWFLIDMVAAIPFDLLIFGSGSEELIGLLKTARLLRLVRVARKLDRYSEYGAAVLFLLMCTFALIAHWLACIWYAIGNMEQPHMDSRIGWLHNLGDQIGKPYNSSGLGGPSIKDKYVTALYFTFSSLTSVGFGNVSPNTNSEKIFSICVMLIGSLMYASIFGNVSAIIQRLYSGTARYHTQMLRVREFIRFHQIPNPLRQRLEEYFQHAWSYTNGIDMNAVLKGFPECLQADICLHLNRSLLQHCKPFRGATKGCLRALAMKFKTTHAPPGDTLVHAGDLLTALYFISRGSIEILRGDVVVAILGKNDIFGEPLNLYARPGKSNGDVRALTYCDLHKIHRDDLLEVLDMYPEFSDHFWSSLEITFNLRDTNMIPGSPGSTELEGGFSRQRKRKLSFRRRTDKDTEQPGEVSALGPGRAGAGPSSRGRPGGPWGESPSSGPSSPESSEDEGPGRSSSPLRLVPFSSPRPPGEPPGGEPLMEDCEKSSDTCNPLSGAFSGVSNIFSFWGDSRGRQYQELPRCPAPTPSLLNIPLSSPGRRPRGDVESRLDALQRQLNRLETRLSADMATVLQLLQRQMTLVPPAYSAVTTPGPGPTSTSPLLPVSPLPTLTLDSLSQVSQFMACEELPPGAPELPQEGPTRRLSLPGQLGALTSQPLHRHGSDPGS
Thyroid hormone receptor beta (Homo sapiens), sequence (P10828 whole entry, looked up): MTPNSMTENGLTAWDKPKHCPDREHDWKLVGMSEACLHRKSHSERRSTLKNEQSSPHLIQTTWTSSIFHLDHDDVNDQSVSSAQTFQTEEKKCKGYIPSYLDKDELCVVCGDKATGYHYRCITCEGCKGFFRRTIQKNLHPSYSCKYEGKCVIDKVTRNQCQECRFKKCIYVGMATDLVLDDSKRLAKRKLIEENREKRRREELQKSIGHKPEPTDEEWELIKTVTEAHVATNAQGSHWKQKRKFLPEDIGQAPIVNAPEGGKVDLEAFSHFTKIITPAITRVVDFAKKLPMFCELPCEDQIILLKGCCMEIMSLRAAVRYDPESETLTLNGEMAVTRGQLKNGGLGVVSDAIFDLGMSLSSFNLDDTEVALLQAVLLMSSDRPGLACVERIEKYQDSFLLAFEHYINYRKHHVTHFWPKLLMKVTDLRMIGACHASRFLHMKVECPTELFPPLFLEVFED

SMILES	max response [1]	outcome [2]	outcome [3]	max response [4]	max response [5]	activity change % (negative = inhibition) [6]	Potency [7]	Potency [8]	activation [9]	activation [10]
O=C1CCCCC1	-9.55%	inactive	inactive	-8.36%	-0.633% (inactive)	-11.2% (inactive)	inactive	inactive	–	–
CC/C=C/C#N	-6.67%	inactive	inactive	-0.89%	10.5% (inactive)	3.84% (inactive)	inactive	inactive	-0.654% (inactive)	–
CCCCC(CC)C(=O)O (stereo unspecified)	12.4%	inactive	inactive	-3.23%	4.48% (inactive)	-2.96% (inactive)	inactive	inactive	–	–
Cc1ccc2cccnc2c1	5.51%	inactive	inactive	6%	0.426% (inactive)	17% (inactive)	inactive	inactive	-4.94% (inactive)	–
Cc1cccc([N+](=O)[O-])c1C(=O)O	-20.5%	inactive	inactive	-4.5%	-0.976% (inactive)	13.9% (inactive)	inactive	inactive	-3.44% (inactive)	–
C=Cc1ccc(C=C)cc1	-1.02%	inactive	inactive	-3.44%	16.7% (inactive)	-18.2% (inactive)	inactive	inactive	–	–
NC(N)=S	-8.98%	inactive	inactive	10%	4.07% (inactive)	-6.09% (inactive)	inactive	inactive	-1.07% (inactive)	–
C=C(C)C(=O)OCC(C)O (stereo unspecified)	-4.4%	inactive	inactive	-2%	5.46% (inactive)	11.2% (inactive)	inactive	inactive	–	–
CCN(C(=O)N(CC)c1ccccc1)c1ccccc1	6.15%	inactive	inactive	-7.14%	0.622% (inactive)	1.82% (inactive)	inactive	inactive	–	–
O=[N+]([O-])c1ccc(CCO)cc1	-1.7%	inactive	inactive	-0.777%	2.63% (inactive)	3.64% (inactive)	inactive	inactive	-2.15% (inactive)	–
Cc1cc(C)cc(O)c1	0.806%	inactive	inactive	-5.75%	24.6% (inactive)	2.53% (inactive)	inactive	inactive	-2.15% (inactive)	–
CCCCN(CCO)CCCC	-2.59%	inactive	inactive	-12.3%	4.73% (inactive)	22.2% (inactive)	inactive	inactive	–	–
OC(CCl)CCl	-16.7%	inactive	inactive	-12.4%	-2.39% (inactive)	2.68% (inactive)	inactive	inactive	-1.36% (inactive)	–
CCCCCNCCCCC	1.44% and -10.1%	inactive	inactive	-1.51% and -1.45%	4.32% (inactive) and 13.3% (inactive)	-1.69% (inactive) and -17.1% (inactive)	inactive	inactive	-2.16% (inactive) and -1.29% (inactive)	–
ClCCl	-5.75%	inactive	inactive	3.57%	5.83% (inactive)	0.0464% (inactive)	inactive	inactive	-4.34% (inactive)	–
O=C(O)c1cccc([N+](=O)[O-])c1	-11.3% and -11.9%	inactive	inactive	-5.28% and -12.1%	-4.13% (inactive) and 8.19% (inactive)	3.98% (inactive) and -3.17% (inactive)	inactive	inactive	-1.71% (inactive) and -6.43% (inactive)	-1.01% (inactive) and -3.15% (inactive)
CC(C)Cc1nccs1	-0.474%	inactive	inactive	-5.6%	12.1% (inactive)	0.497% (inactive)	inactive	inactive	0.156% (inactive)	0.674% (inactive)
Cc1ccc(C)c(N)c1	7.96%	inactive	inactive	-10.5%	21.7% (inactive)	-4.28% (inactive)	inactive	inactive	-2.64% (inactive)	0.0574% (inactive)
CC(CCl)OC(C)CCl (stereo unspecified)	2.52%	inactive	inactive	-11.8%	19.4% (inactive)	-2.31% (inactive)	inactive	inactive	-3.45% (inactive)	0.22% (inactive)
CC(C)C=O	3.23%	inactive	inactive	-14.5%	8.49% (inactive)	-10% (inactive)	inactive	inactive	0.787% (inactive)	–
CC(=O)OC(C)=O	-0.73%	inactive	inactive	-8.16%	5.52% (inactive)	16.3% (inactive)	inactive	inactive	1.52% (inactive)	–
Cc1cc(C)cc(N)c1	-7.06%	inactive	inactive	1.47%	9.88% (inactive)	-11.7% (inactive)	inactive	inactive	-1.89% (inactive)	0.882% (inactive)
CC(=O)OC(C)C	0.6%	inactive	inactive	7.8%	7.02% (inactive)	7.16% (inactive)	inactive	inactive	-0.528% (inactive)	–
